# WRN helicase inh-1: inhibitors of human WRN helicase | AID 651768 | Potency, µM (series often up to 114 µM), hits mostly inhibitors | actives 0.46% (n = 360,000) | WRN helicase unwinding, fluorescent forked duplex, kinetic; also: nearly all actives have a fitted effect of over 55% in size
#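 Fluorescence dequenching readout, ex 525 nm/em 598 nm, kinetic mode: forked duplex DNA (100 nM final) with adjacent fluorophore and quencher unwound by WRN (20 nM final) with 2 mM ATP. Compound preincubation 15 min, room temperature.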
# Pol eta inh-1: inhibitors of human DNA polymerase eta | Q9Y253 | recombinant Pol eta, fluorescent DNA replication assay | Potency, µM (highest dose often 114 µM), most hits filed as inhibitors | actives 1.2% (n = 390,000) | AID 588591
#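 Pol eta (10 nM) was preincubated with compounds for 15 min at room temperature, after which fluorescent replication substrate (50 nM final) was added to start the reaction. Fluorescence was read kinetically at 0 and 10 min.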
# PI5P4Ka inh: inhibitors of human PI5P4K alpha; AID 652105; actives 1.2% (n = 330,000); PI5P4Kalpha enzyme, ADP-Glo luminescence, 60 min; hits give low values; P48426; max response, %; active = max response of -50% or lower; inconclusive = between -30% and -50%; inactive = -30% or higher; also: value at the top dose of about 77 µM
#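 Reactions run in 0.038 M HEPES pH 7.4, 0.28 mM EGTA, 0.1% CHAPS and 5% DMSO, with PI5P4Kalpha, substrate, compound and 5 microM ATP final, one hour at room temperature. Readout is ADP-Glo luminescence.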
# Pol kappa inh-1: inhibitors of human DNA polymerase kappa. Q9UBT6. purified Pol kappa, fluorescent DNA synthesis assay, 10 min. Potency, µM (titrated, usually from 107 µM), actives largely listed as inhibitors. actives 0.53% (n = 400,000)
# Target sequence (Q9UBT6 whole entry, looked up): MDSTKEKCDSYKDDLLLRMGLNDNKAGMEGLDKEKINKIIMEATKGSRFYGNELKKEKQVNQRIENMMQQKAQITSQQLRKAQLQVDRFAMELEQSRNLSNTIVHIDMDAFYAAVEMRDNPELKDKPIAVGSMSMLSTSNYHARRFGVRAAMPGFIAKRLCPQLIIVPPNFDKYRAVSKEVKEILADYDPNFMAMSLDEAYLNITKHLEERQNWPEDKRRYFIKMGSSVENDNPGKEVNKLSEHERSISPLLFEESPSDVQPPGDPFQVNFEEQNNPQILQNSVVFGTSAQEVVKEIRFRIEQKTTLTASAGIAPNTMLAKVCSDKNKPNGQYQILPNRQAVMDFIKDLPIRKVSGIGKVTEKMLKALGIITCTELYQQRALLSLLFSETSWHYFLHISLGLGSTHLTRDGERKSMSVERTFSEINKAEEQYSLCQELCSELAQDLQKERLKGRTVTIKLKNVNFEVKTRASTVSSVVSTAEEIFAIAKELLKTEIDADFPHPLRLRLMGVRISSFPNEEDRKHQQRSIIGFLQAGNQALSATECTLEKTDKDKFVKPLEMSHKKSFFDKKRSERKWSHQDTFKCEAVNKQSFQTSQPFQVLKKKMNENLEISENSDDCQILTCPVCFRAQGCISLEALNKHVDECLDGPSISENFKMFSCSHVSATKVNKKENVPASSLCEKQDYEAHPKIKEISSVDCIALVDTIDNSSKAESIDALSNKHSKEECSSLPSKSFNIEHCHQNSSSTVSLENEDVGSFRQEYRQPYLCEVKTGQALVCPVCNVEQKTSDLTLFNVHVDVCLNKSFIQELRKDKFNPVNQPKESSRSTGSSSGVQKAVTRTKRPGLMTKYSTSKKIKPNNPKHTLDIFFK
#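 Kinetic fluorescence screen: compound preincubated 15 min RT with 10 nM enzyme; 50 nM substrate (final) initiates; reads at 0/10 min.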
# Pol beta inh: inhibitors of human DNA polymerase beta | actives 1.3% (n = 340,000) | Pol beta primer extension/strand displacement, fluorescence kinetic | Potency, µM (titrated, usually from 114 µM), most hits filed as inhibitors
#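 Pol beta (10 nM) and compounds were preincubated 15 min at room temperature, then 50 nM substrate (final) started primer extension/strand displacement. Reads were taken at 0 and 10 min; concentration-response data were fitted to a four-parameter Hill equation.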
# POLI inh: inhibitors of human DNA polymerase iota. Pol iota fluorescent replication assay, 10 min. Potency, µM (highest dose often 115 µM), usual class: inhibitors. actives 1% (n = 390,000)
#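 Pol iota at 10 nM preincubated 15 min with compounds at room temperature; reaction started with fluorescent substrate, 50 nM final. Fluorescence read kinetically at 0 and 10 min; buffer-only wells as negative control.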
# TbPGK inh: validation of Trypanosoma brucei phosphoglycerate kinase inhibitors; actives 79% (n = 500); TbPGK coupled GAPDH assay, Kinase-Glo luminescence; shares compounds with Pol kappa inh-1; Potency, µM (top dose mostly 57.5 µM), most hits filed as inhibitors; also: nearly all actives have a fitted effect of over 65% in size
# POLI cherry-pick: Human Pol iota inhibitor confirmatory assay | Pol iota primer extension, TAMRA/BHQ fluorescence | shares compounds with Pol kappa inh-1 | actives 77% (n = 1,500) | AID 720496 | Potency, µM, actives largely listed as inhibitors
# Pol kappa inh-2: Pol kappa (human) inhibition, cherry-pick confirmation | actives 76% (n = 920) | shares compounds with Pol eta inh-1 | AID 720501 | Potency, µM, actives largely listed as inhibitors | purified Pol-kappa, fluorescent strand-displacement substrate
# Pol eta inh-2: confirmation of human DNA polymerase eta inhibitors | shares compounds with Pol eta inh-1 | Pol eta primer extension, TAMRA/BHQ fluorescence, 10 min | Potency, µM, hits mostly inhibitors | actives 64% (n = 2,600)
# WRN helicase inh-2: confirmation of human WRN helicase inhibitors | shares compounds with WRN helicase inh-1 | WRN helicase DNA unwinding, fluorescence kinetic | Potency, µM (series often up to 57.1 µM), actives largely listed as inhibitors | actives 63% (n = 610) | AID 720497; also: nearly all actives have a fitted effect of over 65% in size
# TO DNA binding: binds DNA, flagged in WRN inhibitor counterscreen. AID 720499. thiazole orange DNA binding displacement, fluorescence. actives 10% (n = 610). Potency, µM (titrated, usually from 57.1 µM), usual class: inhibitors. shares compounds with WRN helicase inh-1;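 also: drop in dye fluorescence marks compound binding to DNA; nearly all actives have a fitted effect of over 60% in size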
# BLM counter: blocks human BLM helicase in WRN counterscreen; Potency, µM (series often up to 57.1 µM), hits mostly inhibitors; actives 60% (n = 610); Recombinant BLM helicase DNA unwinding, red fluorescence; shares compounds with WRN helicase inh-1; also: nearly all actives have a fitted effect of over 60% in size
# ADP-Glo counter: interferes with ADP-Glo detection without enzyme present; shares compounds with PI5P4Ka inh; ADP-Glo detection counter-screen, luciferase luminescence, no enzyme; Potency, µM (series often up to 76.9 µM), usual class: inhibitors; 1,100 tested, under 10 active
# Hits are given with their value; – = inactive; ? = inconclusive; · = not tested or not shown; ! = not confirmed by another sample; [ ] = another dose, or the depositor's remark. The list is not random: actives were taken first. Their share in the collection is about 2.8%. Unless noted, calls follow the shape of the dose curve; as a rule, active = well fitted curve in the direction sought with a large enough effect; inconclusive = small, poorly fitted or top-dose-only effect, or another doubt; inactive = no such curve, though single readings can be large; an effect the other way counts as inactive or inconclusive.
SMILES,WRN helicase inh-1,Pol eta inh-1,PI5P4Ka inh,Pol kappa inh-1,Pol beta inh,POLI inh,POLI cherry-pick,Pol kappa inh-2,Pol eta inh-2,ADP-Glo counter,others
O=C(Nc1nccs1)c1cc(-c2ccco2)nc2ccccc12,?,4µM,-86,?,7.1µM,22µM,?,·,?,–,
COc1cccc2c1C(=O)c1c(O)c3c(c(O)c1C2=O)CC(O)(C(C)=O)CC3OC1CC(N(C)C)C(O)C(C)O1 (stereo not drawn),18µM,11µM,–,?,·,22µM,11,24,19,·,WRN helicase inh-2=24µM;TO DNA binding=–;BLM counter=24µM
Nc1c(C(=O)O)cnc2c(-c3ccc(Cl)cc3)cnn12,?,–,-84,–,–,–,·,·,·,–,TbPGK inh=?
C=CCOC(=O)C1=C[C@H](c2ccc(C(F)(F)F)cc2)C[C@H](OCCCCO)O1,–,–,–,–,·,–,·,·,·,·,
CC(C)(C)c1ccc(Cn2cnc3c(cnn3C(C)(C)C)c2=O)cc1,·,·,·,–,·,–,·,·,·,·,
O=C(CSc1n[nH]c(=O)[nH]c1=O)Nc1ccc2c(c1)C(=O)c1ccccc1C2=O,32µM,8.9µM,-59,–,2.8µM,?,27,24,19,·,TbPGK inh=3.3µM;WRN helicase inh-2=8.6µM;TO DNA binding=12µM;BLM counter=4.3µM
CCOc1ncccc1C(=O)NNC(=O)c1cccc(S(=O)(=O)Nc2ccc(OC)cc2)c1,?,–,–,–,–,–,·,·,·,·,WRN helicase inh-2=–;TO DNA binding=–;BLM counter=–
O=C(O)C1Nc2c(Cl)cc(Cl)c(Cl)c2C2C=CCC12 (stereo not drawn),39.8µM,14.1µM,-75.7,28.2µM,·,10µM,21.2,·,23.9,–,
COc1cc(CNC(=O)c2ccc3nc(Cc4ccccc4)oc3c2)cc(OC)c1OC,·,–,·,–,–,–,·,·,·,·,
CC[C@H](C)[C@@H]1NC(=O)c2cc([N+](=O)[O-])cc(I)c2NCC[C@@H](C(N)=O)NC(=O)[C@H](CCCN=C(N)N)NC1=O,–,–,–,–,–,–,·,·,·,·,
Cc1cc(OCC(=O)Nc2ccc(N3CCN(C(=O)c4ccco4)CC3)cc2)cc(C)c1Cl,?,79.4µM,·,–,?,?,53.2,·,?,·,WRN helicase inh-2=?;TO DNA binding=–;BLM counter=5.41µM
O=S(=O)(c1ccc(Cl)cc1)c1nnn2c1nc(N1CCCCC1)c1sccc12,·,–,·,–,–,–,·,·,·,·,
CCOC(=O)CN(C(=O)c1snc(C(N)=O)c1N)C(C(=O)NC1CCCCC1)c1ccc(F)cc1 (stereo not drawn),–[11.6 µM],35µM,–,79µM,20µM,?,42,·,?,·,
CC1=NN(c2ccc(F)cc2)C(=O)C1C(c1cccc(O)c1)c1c(C)[nH]n(-c2ccc(F)cc2)c1=O (stereo not drawn),?,–,–,–,–,–,·,·,·,·,WRN helicase inh-2=–;TO DNA binding=–;BLM counter=–
COC(=O)c1ccc(C)c(NC(=O)CCSc2ccc(Cl)cc2)c1,–,–,–,–,–,–,·,·,·,·,
N=C1S/C(=C\c2ccc(-c3ccccc3C(=O)O)o2)C(=O)N1c1ccc2c(c1)OCO2,?,20µM,-74,79µM,25µM,13µM,67,19,43,·,
COc1ccccc1Nc1ccc2c(O)cc(S(=O)(=O)O)cc2c1,–,2.2µM,-102,0.89µM,·,1.1µM,19,3,15,–,TbPGK inh=8.2µM;WRN helicase inh-2=6.1µM;TO DNA binding=?;BLM counter=5.4µM
COc1cccc2c1C(=O)c1c(O)c3c(c(O)c1C2=O)C[C@@](O)(C(=O)CO)C[C@@H]3OC1CC(N)C(O)C(C)O1 (stereo partly drawn),3µM,5µM,–,11µM!,·,35µM,17,9.5,60,·,WRN helicase inh-2=17µM;TO DNA binding=–;BLM counter=27µM
CC1CCN(C(=O)CCNS(=O)(=O)c2ccc(Cl)cc2)CC1,–,–,–,–,–,–,·,·,·,·,
CCOC(=O)c1noc2ncnc(N3CCN(c4ccccc4OC)CC3)c12,·,–,·,–,–,–,·,·,·,·,
COc1ccc(OC)c(-n2c(=O)c3ccccc3c3ccccc3c2=O)c1,?,–,–,–,–,–,·,·,·,·,WRN helicase inh-2=–;TO DNA binding=–;BLM counter=?
CCN(CC)CCCNc1ccc2ncn3c4ccc(O)cc4c(=O)c1c23,25µM,?,–,79µM,·,?,42,·,·,·,WRN helicase inh-2=22µM;TO DNA binding=–;BLM counter=–
CC(C)CNC(=O)C1Nc2ccc(C(F)(F)F)cc2C2C=CCC12 (stereo not drawn),–,–,–,–,·,–,·,·,·,·,
N#Cc1c(SCC(=O)Nc2nccs2)sc2c(O)cc(=O)[nH]c12,56µM,14µM,-94,45µM,8.9µM,13µM,47,17,30,–,
Cc1cc(C)c(S(=O)(=O)/N=C2\C=C(Nc3ccc(C(=O)O)cc3)C(=O)c3ccccc32)c(C)c1,89µM,11µM,-79,89µM,22µM,14µM,67,·,17,·,WRN helicase inh-2=22µM;TO DNA binding=?;BLM counter=15µM
SMILES,WRN helicase inh-1,Pol eta inh-1,PI5P4Ka inh,Pol kappa inh-1,Pol beta inh,POLI inh,POLI cherry-pick,Pol kappa inh-2,Pol eta inh-2,ADP-Glo counter,others
Nc1nc(Sc2ccc([N+](=O)[O-])c3nonc23)c2[nH]cnc2n1,11µM,?,-84,18µM,·,3.2µM,21,15,30,·,TbPGK inh=18µM;WRN helicase inh-2=22µM;TO DNA binding=43µM;BLM counter=15µM
CCOC(=O)C1=C(C)N=c2s/c(=C/c3ccc(OCC(=O)O)c(OC)c3)c(=O)n2C1c1ccc(Cl)cc1 (stereo not drawn),28µM,20µM,?,?,·,10µM,15,7.5,34,·,TbPGK inh=10µM;WRN helicase inh-2=12µM;TO DNA binding=–;BLM counter=7.6µM
COc1ccccc1NCCC(=O)OCC(=O)NCc1ccco1,?,5.6µM,-60,79µM,18µM,6.3µM,?,·,·,–,
COc1ccc2nc(C)cc(SCC(=O)N/N=C/c3ccc(O)c(O)c3)c2c1,14µM,4.5µM,–,28µM,2.2µM,16µM,?,·,24,·,WRN helicase inh-2=4.8µM;TO DNA binding=?;BLM counter=6.1µM
C=CCOc1cccc(C2C(C(=O)c3ccco3)=C(O)C(=O)N2Cc2ccco2)c1 (stereo not drawn),–,?,–,–,–,?,·,·,?,·,
NC(=O)c1c(NC(=O)C2CC=CCC2C(=O)O)sc2c1CCCCC2 (stereo not drawn),–,56µM,-53,–,20µM,–,·,·,·,–,TbPGK inh=13µM
Cc1ccc(S(=O)(=O)N2CCCN(c3nc(-c4cccs4)nc4ccccc34)CC2)cc1,·,·,·,–,·,–,·,·,·,·,
Cc1ccc(OCC(=O)NNC(=O)c2cc3ccccc3o2)cc1,–,–,–,–,?,–,·,·,·,·,
